Screening results as filed in PubChem.
PRMT1 inh = PRMT1 (human) inhibition, primary screen. 1.3% of 370,000 active. AID 652257. inhibition, % at 2.79 µM. recombinant PRMT1, activity-based probe fluorescence polarization;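 active means inhibition above about 21% made by adding two undisclosed values, limit read from the data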
NOD2-RIPK2 inh = NOD2-RIPK2 protein interaction inhibition; O43353; CHO BLA complementation NOD2-RIPK2, CCF4 ratio; inhibition, % at 4.98 µM; 0.38% of 360,000 active; in the data active means inhibition above about 21%;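 further: 0% = vehicle only and 100% = reference blocker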
TLR4 MyD88 comp = blocks binding of human TLR4 to MyD88; O00206+Q99836; 0.18% of 200,000 active; AID 861; inhibition, % at 8.4 µM; HeLa CL3-4 TLR4/MyD88 BLA complementation, FRET ratio; in the data active means inhibition above about 25%;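 further: 0% = vehicle and 100% = reference inhibitor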
Target sequence (O00206 whole entry, looked up): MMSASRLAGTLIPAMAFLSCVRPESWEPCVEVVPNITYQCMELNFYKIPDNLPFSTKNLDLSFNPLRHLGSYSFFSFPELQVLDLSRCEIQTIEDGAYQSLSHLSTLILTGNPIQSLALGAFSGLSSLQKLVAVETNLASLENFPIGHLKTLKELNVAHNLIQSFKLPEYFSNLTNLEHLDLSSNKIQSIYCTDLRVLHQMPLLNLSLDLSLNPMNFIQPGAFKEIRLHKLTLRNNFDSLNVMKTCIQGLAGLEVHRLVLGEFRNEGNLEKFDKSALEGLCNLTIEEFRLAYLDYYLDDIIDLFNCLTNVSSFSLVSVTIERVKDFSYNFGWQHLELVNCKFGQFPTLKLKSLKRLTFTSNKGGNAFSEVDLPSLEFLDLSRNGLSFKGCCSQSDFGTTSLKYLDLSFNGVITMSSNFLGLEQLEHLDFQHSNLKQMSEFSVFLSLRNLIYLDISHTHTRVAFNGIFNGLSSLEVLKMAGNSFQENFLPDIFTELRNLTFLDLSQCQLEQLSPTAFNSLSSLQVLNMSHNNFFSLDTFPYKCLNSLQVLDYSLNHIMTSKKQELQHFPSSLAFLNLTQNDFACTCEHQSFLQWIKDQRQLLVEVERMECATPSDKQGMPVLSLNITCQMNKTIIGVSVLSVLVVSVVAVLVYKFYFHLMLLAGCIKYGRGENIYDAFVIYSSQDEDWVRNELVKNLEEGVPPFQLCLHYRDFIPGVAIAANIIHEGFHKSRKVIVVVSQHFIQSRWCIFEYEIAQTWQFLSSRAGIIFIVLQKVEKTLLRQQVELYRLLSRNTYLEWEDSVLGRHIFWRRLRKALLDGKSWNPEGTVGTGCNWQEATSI
Target sequence (Q99836 whole entry, looked up): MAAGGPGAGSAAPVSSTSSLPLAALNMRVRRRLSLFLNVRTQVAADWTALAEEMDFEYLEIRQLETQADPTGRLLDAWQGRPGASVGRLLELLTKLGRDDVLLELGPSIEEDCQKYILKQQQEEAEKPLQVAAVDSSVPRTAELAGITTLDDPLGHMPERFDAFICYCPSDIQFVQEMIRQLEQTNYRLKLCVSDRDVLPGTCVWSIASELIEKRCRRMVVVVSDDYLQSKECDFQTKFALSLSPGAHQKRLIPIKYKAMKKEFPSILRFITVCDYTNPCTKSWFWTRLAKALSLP
TLR9-MyD88 inh = inhibitors of human TLR9-MyD88 binding. Q9NR96+Q99836. 0.21% of 340,000 active. CHO BLA complementation TLR9-MyD88, CCF4 FRET ratio. inhibition, % at 4.98 µM;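 active means inhibition above the mean over all tested compounds plus 3 SD, cut at about 21% in these data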;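 further: 0% = DMSO only wells and 100% = clavulanate BLA inhibitor control wells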
ABHD5-PLIN5 inh = inhibitors of human ABHD5-perilipin-5 interaction; Q00G26+Q8WTS1; Split G. princeps luciferase complementation, luminescence, 4 h; inhibition, % at 4 µM; 0.78% of 360,000 active; AID 602281;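 active means inhibition above the mean inhibition across every tested compound plus 3 SD, cut at about 22% in these data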;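 further: 0% = DMSO only wells and the 100% control is not disclosed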
Exocytosis inh = blocks lytic granule exocytosis. TALL-104 LAMP-1 surface exposure, flow cytometry; cells stimulated with thapsigargin and PMA. inhibition, % at 10 µM. 0.66% of 360,000 active;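 active means inhibition above about 55%, limit read from the data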
PRMT1 inh conf = PRMT1 (human) inhibition, FP confirmation; shares compounds with PRMT1 inh; recombinant His-PRMT1, activity-based probe fluorescence polarization; inhibition, % at 2.79 µM; 42% of 3,300 active;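 active means mean inhibition across replicates above the hit cutoff derived for the earlier primary screen, cut at about 22% in these data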
* = called active by the depositor; · = not tested or not shown. In the library only some 2.6% were active in any assay of this set; here they are far more common.

SMILES	PRMT1 inh	NOD2-RIPK2 inh	TLR4 MyD88 comp	TLR9-MyD88 inh	ABHD5-PLIN5 inh	Exocytosis inh	PRMT1 inh conf
O=C(CCCCCn1c(SCc2ccncc2)nc2ccccc2c1=O)NCc1ccco1	46*	11	0	-2	13	-2	9
O=C(/C=C/c1ccco1)NC(=S)Nc1cccc(C(=O)O)c1	34*	-5	·	-14	8	-1	30*
Cc1ccc(C)c(OCCCCN2CCNCC2)c1C	2	15	·	-1	6	6	·
COc1ccc(NC(=O)NS(=O)(=O)c2ccc(C)cc2)cn1	105*	-2	·	-9	-12	-3	10
CCOC(=O)c1c(N)n(-c2ccc(N)cc2)c2nc3ccccc3nc12	1	-5	-21	2	7	-2	·
O=C(CSC1=NCCS1)Nc1ccc(S(=O)(=O)NC2CCCCC2)cc1	29*	6	-3	0	-13	-1	26*
Cc1ccccc1NC(=O)c1sc2nc(N3CCOCC3)c3c(c2c1N)CCCC3	42*	-4	·	2	4	4	41*
CCOC(=O)C1CCN(c2nc(N)c3c(N)nc(SCC(=O)O)cc3c2C#N)CC1	55*	-11	·	4	3	38	26*
CC(C)Cc1ccc(S(=O)(=O)N2CCOCC2)cc1	1	-7	-7	-5	-2	-5	·
C/C(=N\N1C(=O)CSC1=S)c1ccc(Br)cc1	31*	-3	-2	-1	-15	0	32*
OCCNc1nc(Nc2cc(Cl)ccc2OC2CCCC2)nc(N2CCCC2)n1	2	-5	·	3	-2	9	·
O=C(/C=C/c1ccco1)Nc1ccccc1C(=O)Nc1cccc(C(=O)O)c1	25*	0	·	-2	5	-6	-2
CN1CCC(CNC(=O)Nc2csc3ccccc23)CC1	42*	4	·	·	-2	25	-1
O=C(CSC1=NCCN1)C1COc2ccccc2O1 (stereo not given)	34*	-1	11	8	-5	-5	42*
COCCN(CCOC)Cc1cc(=O)oc2cc(C)cc(C)c12	-1	-1	·	·	6	-3	·
O=C(Nc1cccc([N+](=O)[O-])c1)NC1CCCCN(Cc2ccc(Cl)cc2)C1=O (stereo not given)	-3	·	·	·	·	·	·
c1coc(-c2cc3nc(NC4CCCCC4)ccn3n2)c1	29*	-6	·	·	5	-31	8
Nc1nc(SCc2ccc(Cl)cc2)ns1	-2	-7	0	-2	1	-4	·
CCCCCC(=O)Nc1cc(S(=O)(=O)N2CCCCC2)ccc1N1CCCCC1	3	3	·	-4	1	1	·
COC(=O)c1c(C(=O)OC)c(-c2cccc(F)c2)n2c1CS(=O)(=O)C2	0	-7	·	0	3	-3	·
CC(C(=O)Nc1ccc(O)cc1C(=O)O)N1C(=O)/C(=C\c2cccs2)SC1=S (stereo not given)	58*	-5	·	-16	-15	0	28*
CC(=O)OCC1=C(C(=O)O)N2C(=O)C(NC(=O)c3ccc(COc4ccc(Cl)cc4)o3)C2SC1 (stereo not given)	36*	1	-6	-7	18	2	12
COc1ccc(/C=C/C(=O)c2ccc(OC)cc2OC)cc1	0	10	5	-7	0	3	·
CCOc1ccc(-n2ccnc(SCC(=O)NCCc3ccccc3)c2=O)cc1	15	-3	·	0	-5	4	·
CN(C)C(=O)NC1c2ccccc2-c2ccccc21	-4	1	·	-4	-4	-7	·
SMILES	PRMT1 inh	NOD2-RIPK2 inh	TLR4 MyD88 comp	TLR9-MyD88 inh	ABHD5-PLIN5 inh	Exocytosis inh	PRMT1 inh conf
S=c1[nH]nc(COc2ccccc2)n1/N=C/c1cccc(Cl)c1Cl	-1	-7	·	8	-3	-7	·
COC(=O)c1ccc(-c2cccc(CN3CCN(c4ncc(Cc5ccccc5)cn4)CC3)c2)cc1	5	·	·	·	·	·	·
Cc1ccc(-n2c(O)c(/C=N/NC(=O)C3COc4ccccc4O3)c3ccccc3c2=O)cc1 (stereo not given)	0	11	9	15	-3	2	·
CCOC(=O)C1CSC2(CCC(c3ccccc3)CC2)N1 (stereo not given)	48*	-11	2	2	-14	-1	28*
CC(=O)Nc1ccc(S(=O)(=O)Nc2nc3ccccc3nc2Sc2nncn2C)cc1	25*	5	-8	-4	2	-1	5
c1coc(-c2ccc3nncn3c2)c1	43*	-8	·	·	20	-5	39*
CC(=O)c1c(N2CCN(C(=O)c3ccco3)CC2)nc(=S)n(-c2ccccc2)c1C	36*	-12	11	1	0	-1	39*
